Test systems include DU-145 prostate; K-562 leukemia; MALME-3M melanoma; MDA-MB-231 breast; RXF 393 renal; SF-268 CNS; SF-295 CNS; SF-539 CNS; UACC-257 melanoma; M14 melanoma.
What all share (experiment): NCI-60 one-dose screen, 48 h (100 = growth as untreated, 0 = no growth, -100 = all killed)
Common to all, as to details: 10 µM unless noted

SMILES strings stand for the structures. About 83,000 compounds went through this panel and 20% of them were active in at least one assay; those are over-represented in the sample as a whole.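 48-hour exposure, single concentration, 96-well plates; percent growth endpoint where 0 means no net growth. Active: below 10.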 Values without a mark were called inactive. The source made the active and inactive calls.

Turning to `O=c1ccc(-c2nc(N3CCOCC3)c3ccccc3n2)c[nH]1`, the growth in the test with DU-145 prostate was 93.6%; in the test on K-562 leukemia it was 116%; in the test with MALME-3M melanoma it was 99.4%; in the test with MDA-MB-231 breast, 88.4%; with RXF 393 renal it was 103%; in the test with SF-268 CNS, 88.1%. The growth is 90.5% with SF-295 CNS, 93.5% with SF-539 CNS, 124% in the test with UACC-257 melanoma and 93.3% with M14 melanoma.
As for `CCCCCC(=O)Oc1ccc(/C(=C(\C)c2ccccc2)c2ccc(OCCN3CCCCC3)cc2)cc1`, the growth is 97.2% in the test on DU-145 prostate; 20.1% with K-562 leukemia; 68% in the test with MALME-3M melanoma; 95% in the test with MDA-MB-231 breast; 82.7% with RXF 393 renal; 84.5% in the test with SF-268 CNS. Besides, the growth is 84.2% with SF-295 CNS, 59.4% with SF-539 CNS, 72.4% in the test on UACC-257 melanoma and 65.9% in the test on M14 melanoma.
For `O=C(Nc1ccc(NC(=O)c2cc(=O)[nH]c3ccccc23)cc1)Nc1cccc(Cl)c1`, the growth was 105% in the test on DU-145 prostate; 83.5% in the test with K-562 leukemia; 90% with MALME-3M melanoma; 78.7% with MDA-MB-231 breast; 95.3% with RXF 393 renal; 65.3% in the test with SF-268 CNS. Further, the growth with SF-295 CNS is 95.3%; in the test with SF-539 CNS it was 84.1%; in the test on UACC-257 melanoma, 98.2%; in the test with M14 melanoma, 93%.
As to `O=S(=O)(NCCCNc1nccc(-c2c(-c3cccc(F)c3)nc3sccn23)n1)c1cccc2ccccc12`, the growth in the test with DU-145 prostate was 49.9%; with K-562 leukemia, 15.2%; in the test with MALME-3M melanoma, 78.7%; in the test with MDA-MB-231 breast it was 4.05% (active); in the test on RXF 393 renal, 62.9%; in the test on SF-268 CNS it was 44.5%. Further, the growth was 34.6% in the test on SF-295 CNS, 72.8% in the test with SF-539 CNS, 72.9% in the test with UACC-257 melanoma and 42.7% in the test with M14 melanoma.
Turning to `CCCCCCOc1ccc(/C=N/Nc2cc(C)nc3ccc(Cl)cc23)cc1`, the growth is -49% (active) in the test on DU-145 prostate; -20.4% (active) in the test with K-562 leukemia; -48.7% (active) with MALME-3M melanoma; -79.9% (active) in the test on MDA-MB-231 breast; -94.3% (active) in the test with RXF 393 renal; 69.9% with SF-268 CNS. The growth was -84.3% (active) with SF-295 CNS, -86.5% (active) with SF-539 CNS, 116% in the test on UACC-257 melanoma and 2.01% (active) in the test on M14 melanoma.
In the case of `COc1cc2c(-c3cc4c(cc3CNCCc3ccc5c(c3)OCO5)OCO4)cccc2c(OC)c1O`, the growth in the test on DU-145 prostate is 95.8%; in the test with K-562 leukemia, 20%; in the test on MALME-3M melanoma it was 103%; in the test on MDA-MB-231 breast, 69.4%; with RXF 393 renal, 74.9%; with SF-268 CNS it was 68%. Moreover, the growth in the test with SF-295 CNS is 92.2%; with SF-539 CNS, 88.4%; in the test on UACC-257 melanoma, 96.1%; in the test on M14 melanoma, 84.4%.
Take `O=C(Nc1ccc(F)cc1)Nc1ccc(NC(=O)c2cc(Cl)nc3ccccc23)cc1`: the growth with DU-145 prostate was 57%; in the test with K-562 leukemia, 58.5%; in the test with MALME-3M melanoma it was 53.7%; in the test on MDA-MB-231 breast it was 45.9%; with RXF 393 renal it was 86.9%; with SF-268 CNS, 68.1%. In addition, the growth in the test on SF-295 CNS was 64.6%; with SF-539 CNS, 35.6%; with UACC-257 melanoma, 79.8%; with M14 melanoma it was 74.3%.
As to `CCOC(=O)c1cc(C(=O)c2ccc(OC)cc2)n2ccc(/C=C/c3cc[n+](CC(=O)c4ccc(OC)cc4)cc3)cc12`, the growth was 75% with DU-145 prostate; -15.2% (active) in the test with K-562 leukemia; 92.1% in the test on MALME-3M melanoma; 72.1% in the test with MDA-MB-231 breast; 99.9% with RXF 393 renal; 94.5% in the test on SF-268 CNS. For the same compound, the growth with SF-295 CNS was 104%; in the test on SF-539 CNS, 92.9%; with UACC-257 melanoma, 111%; in the test with M14 melanoma, 75.4%.
Turning to `CC1(C)c2[nH]c3ccccc3c2C[C@]2(C)[C@H]3C(=O)C=C4[C@@H]5C[C@@](C)(C(N)=O)CC[C@]5(C)CC[C@@]4(C)[C@]3(C)CC[C@@H]12`, the growth was 92.2% with DU-145 prostate; 31.3% with K-562 leukemia; 79.3% with MALME-3M melanoma; 74.1% in the test on MDA-MB-231 breast; 70.5% in the test with RXF 393 renal; 69.1% in the test on SF-268 CNS. Also, the growth in the test with SF-295 CNS was 82.9%; in the test with SF-539 CNS it was 92.8%; in the test with UACC-257 melanoma it was 83.2%; in the test on M14 melanoma it was 80.2%.
Consider `C/C(=N\NC(=O)CSc1nc2ccccc2c(=O)n1CCc1ccc(S(N)(=O)=O)cc1)c1ccccn1`, for which the growth in the test on DU-145 prostate is 44.1%; in the test with K-562 leukemia it was 25.2%; in the test on MALME-3M melanoma it was 36.5%; in the test on MDA-MB-231 breast it was 27.4%; in the test on RXF 393 renal, 52.8%; in the test on SF-268 CNS it was 34.3%. Besides, the growth is 13.4% with SF-295 CNS, 29.8% in the test on SF-539 CNS, 45.9% in the test with UACC-257 melanoma and 17.6% in the test with M14 melanoma.
As for `Nc1c(C(=O)Nc2ccnc3ccccc23)sc2nc3c(cc12)CN(Cc1ccccc1)CC3`, the growth was 85.6% with DU-145 prostate; 38.5% with K-562 leukemia; 96% with MALME-3M melanoma; 67.7% in the test with MDA-MB-231 breast; 96.1% with RXF 393 renal; 87.8% with SF-268 CNS. In addition, the growth in the test with SF-295 CNS was 75.2%; with SF-539 CNS, 99.1%; with UACC-257 melanoma, 78.8%; in the test on M14 melanoma it was 41.9%.
Turning to `COC(=O)N[C@H]1CCc2c(Cl)c(OC)c(OC)c(OC)c2-c2ccc(SC)c(=O)cc21`, the growth is -11.1% (active) in the test on DU-145 prostate; 7.05% (active) with K-562 leukemia; 36.8% in the test on MALME-3M melanoma; -2.11% (active) with MDA-MB-231 breast; 20.3% in the test on RXF 393 renal; 20.2% in the test on SF-268 CNS. Besides, the growth in the test on SF-295 CNS was 12%; in the test with SF-539 CNS, -0.571% (active); in the test with UACC-257 melanoma, 68.3%; with M14 melanoma, 0.0864% (active).
As for `CC(Sc1nc2ccccc2c(=O)n1CCc1ccc(S(N)(=O)=O)cc1)C(=O)Nc1ccc(Cl)cc1` (stereo not given), the growth with DU-145 prostate was 99.4%; in the test on K-562 leukemia, 60.4%; in the test on MALME-3M melanoma it was 89.7%; in the test with MDA-MB-231 breast, 82.6%; in the test with RXF 393 renal, 72.4%; in the test on SF-268 CNS, 74.7%. Also, the growth was 83.8% in the test with SF-295 CNS, 90.8% in the test with SF-539 CNS, 90.2% with UACC-257 melanoma and 105% in the test with M14 melanoma.

Values taken from PubChem BioAssay (NCI).
